HCMV inh: human cytomegalovirus inhibition. HFF cells, HCMV-luciferase reporter, 72 h; active compounds read low. activity change, negative = inhibition, % at 57.5 µM. actives 4.5% (n = 410,000); in the data active = activity change below about -60%; inconclusive = no clear call, values can overlap the other calls; inactive = above about -39%; note: % is set by controls: 0 for no effect and ±100 for the full control effect
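Two-dose cell screen: HFF monolayers treated with compounds and infected with luciferase-expressing HCMV at 1 PFU/cell, 72 h at 37C, then lysed for luciferase measurement.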
Pf growth 96h: inhibits malaria parasite growth, 96 h | actives 6.9% (n = 320,000) | Potency, µM (series often up to 28.7 µM), for the others: at the top dose activity change, negative = inhibition, most hits filed as inhibitors | AID 504834 | P. falciparum luciferase reporter growth, 96 h; note: potency is the fitted concentration of half-maximal effect; % is set by controls: 0 for no effect and ±100 for the full control effect
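Parasite growth measured via integrated firefly luciferase reporter in P. falciparum. Infected erythrocytes at 2% hematocrit, 0.05% parasitemia final were treated 96 hours at 37 C under 5% CO2, and luminescence was read.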
Pf growth 48h: P. falciparum growth inhibition at 48 hours (one generation); P. falciparum luciferase growth in erythrocytes, 48 h; Potency, µM (top dose mostly 28.7 µM), for inactives: at the highest dose activity change, negative = inhibition, actives largely listed as inhibitors; actives 5.9% (n = 310,000); AID 504832; note: potency is the fitted concentration of half-maximal effect; % is set by controls: 0 for no effect and ±100 for the full control effect
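Erythrocytes infected with P. falciparum carrying an integrated firefly luciferase reporter (2% hematocrit, 0.1% parasitemia final) were exposed to compounds in RPMI 1640 with 0.5% Albumax at 37 C, 5% CO2. Growth inhibition was scored as reduced luminescence.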
Cycloheximide cs: counter-screen for Shiga toxin inhibitors: cycloheximide protein synthesis inhibition; cell reporter, cycloheximide protein synthesis inhibition counterscreen; max response, %; actives 12% (n = 300,000); in the data active = max response mostly above about 13%, no sharp cut-off; inactive = mostly below about 14%; note: read at 38.3 µM for the half of the compounds with a filed dose; 0% is about no effect
HCV inh: HCV inhibition | Huh7.5.1 HCVcc-Cre infection, luciferase reporter, 44 h | Potency, µM (doses to about 41.8 µM), for the others: at the top dose activity change, negative = inhibition, hits mostly inhibitors | actives 3.4% (n = 340,000); note: potency is the fitted concentration of half-maximal effect; % is set by controls: 0 for no effect and ±100 for the full control effect
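Whole-lifecycle infectious HCVcc-Cre system; cells 1,000/well, compound then virus (~0.5 moi) added 4 h after plating, 44 h culture. Luciferase read 15 sec following 15 min substrate incubation, room temp.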
Shiga toxin inh: blocks Shiga toxin action in Vero cells | Vero cells, Shiga toxin protein synthesis inhibition reporter | inhibition, % at 38.7 µM | actives 9.2% (n = 290,000); in the data active = inhibition mostly above about 28%, no sharp cut-off; inactive = mostly below about 43%; note: 0% is about no effect
* hit, by the source's call; ? = inconclusive; / = no result shown; [ ] = another dose, or the depositor's remark. This is a sample that favours compounds with a hit; in the whole collection about 21% have one here. Unless noted, calls come from the whole dose curve; as a rule, active = well fitted inhibition curve with a large enough effect; inconclusive = small, poorly fitted or top-dose-only effect, or another doubt; inactive = no such curve, though single readings can be large or run the other way.

SMILES	HCMV inh	Pf growth 96h	Pf growth 48h	Cycloheximide cs	HCV inh	Shiga toxin inh
O=c1cc(Cl)nc2ccccn12	-22	/	/	/	7%	/
COc1ccc(OCCN(C)Cc2c(O)ccc3ccccc23)cc1	-15	39%	4%	18*	2%	37
O=C(CSc1nnnn1-c1ccc2c(c1)OCCO2)c1cccc2c1OCCO2	-12	-19%	0%	33*	?	65
Cn1c(C(=O)N/N=C/c2ccccc2)cc2ccccc21	-3	-9%	56%	21*	2%	44
NC(=O)C1CCN(c2ccc(C(F)(F)F)cn2)CC1	20	?	?	19	14%	18
O=C(COC(=O)C1CC2C=CC1C2)Nc1ccccc1F (centres undefined)	-13	87%	208%	38*	11%	72*
c1ccc(Cn2c(CNc3nc4ccccc4n3CCN3CCOCC3)nc3ccccc32)cc1	-27	9%[5.75 µM]	12µM*	-3	4%	-7
CCOC(=O)c1c(NC(=S)Nc2ccc(OCC)cc2)sc2c1CCN(C)C2	-9	3.7µM*	8.3µM*	18*	?	36
Cc1ccc(C(=O)Nc2cccnc2)cc1Cl	53	10µM*	56%	26*	-12%	41*
O=C1C=Cc2cccc3ccc(O)c1c23	-68*	/	/	/	?	/
COc1cc(CCNC(=O)c2ccccc2NC(=O)C2=C(C)OCCS2)cc(OC)c1OC	-20	-23%	?	0	-17%	-7
Cn1cnnc1SCc1cccc(Br)c1	-25	-5%	68%	-2	10%	19
O=C(C[C@H]1C[C@H](C(=O)N2CCOCC2)[C@@]2(CCC3CCCC3)c3[nH]c4ccc(Cl)cc4c3CCN2C1=O)NCCCn1ccnc1	-24	/	/	/	?	/
Cc1ccc(S(=O)(=O)N(C)C)cc1NC(=O)C(C)N(C)CCOc1ccc(Cl)cc1 (centres undefined)	-78*	?	?	-2	10µM*	2
Cc1cn(C2CC3OCC(NC(=O)C(NC(=O)OC(C)(C)C)C(C)OCc4ccccc4)C3O2)c(=O)[nH]c1=O (centres undefined)	/	/	/	-2	/	-3
O=C(NCCCNC(=O)c1cc(Cl)ccc1Cl)c1ccccn1	48	1%	-33%	6	20%	-13
CC(C)c1ccc(C(=O)NCCCN2CCOCC2)cc1	-15	14%	32%	37*	1%	60
Cc1cc2c(NC(=O)CCCC(=O)O)cccc2nn1	-7	21%	6%	-1	-1%	17
CCOC(=O)c1cc(-c2ccccc2)n(CCC(=O)Nc2ccc(Cl)c(C(F)(F)F)c2)c1C	0	/	/	/	/	/
C=CCOC(=O)C1=C[C@@H](c2ccccc2)[C@H](CCCO)[C@@H](OCC)O1	0	11%	3%	-3	-6%	-11
CC(C)N1C(=O)c2ccccc2C1C(=O)NC1CCCCCC1 (centres undefined)	7	0.74µM*	-15%	4	-4%	3
c1ccc2c(c1)sc1ccccc12	/	1%	9%	/	/	/
O=C(NCc1ccncc1)c1ccc(NS(=O)(=O)c2ccc(F)cc2)cc1	1	-11%	4%	/	2%	/
Cc1cc(C)n(-c2nc3ccccc3nc2Nc2cccc(C(=O)NCCc3ccccc3)c2)n1	14	/	/	/	/	/
CCOc1ccc(C(=O)NCC(=O)OCC(=O)N2CCCC2)cc1	-22	-28%	33%	1	6%	-10
O=C(c1cccs1)c1coc2ccc(O)c(CN(CCO)CCO)c12	43	2.1µM*	/	17*	18%	63*
CCOC(=O)c1ccc(N2C(=O)c3n[nH]c(C)c3C2c2ccccc2OC)cc1 (centres undefined)	2	/	/	/	/	/

From PubChem
